Compounds without any hit were thinned out: in the full panel of roughly 83,000, 20% have a hit.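 Assay: single dose, 48 h. Readout: percent growth (0 = no net growth; negative = cell death). Active: <10.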 Activity calls are given as the source filed them.
Key:
Assay in all cases: NCI-60 one-dose screen, 48 h (100 = growth as untreated, 0 = no growth, -100 = all killed)
EKVX NSCLC = details: 10 µM unless noted
SN12C renal = details: 10 µM unless noted
UO-31 renal = details: 10 µM unless noted
TK-10 renal = details: 10 µM unless noted
ACHN renal = details: 10 µM unless noted
CAKI-1 renal = details: 10 µM
A498 renal = details: 10 µM unless noted
CCRF-CEM leukemia = details: 10 µM unless noted
MOLT-4 leukemia = details: 10 µM unless noted
SR leukemia = details: 10 µM unless noted
RPMI-8226 leukemia = details: 10 µM unless noted
OVCAR-8 ovarian = details: 10 µM unless noted
OVCAR-5 ovarian = details: 10 µM unless noted
OVCAR-4 ovarian = details: 10 µM unless noted
SK-OV-3 ovarian = details: 10 µM unless noted
IGROV1 ovarian = details: 10 µM unless noted
HS 578T breast = details: 10 µM unless noted
NCI/ADR-RES ovarian = details: 10 µM unless noted

Measured: growth

C=CCn1c(SCC(=O)Nc2ccc(OC)cc2)nnc1-c1ccc(Cl)cc1
inactive: EKVX NSCLC 92.5% | SN12C renal 92.7% | UO-31 renal 73.5% | TK-10 renal 97.9% | ACHN renal 92.8% | CAKI-1 renal 84.6% | A498 renal 98.2% | CCRF-CEM leukemia 117% | MOLT-4 leukemia 84.2% | SR leukemia 74.3% | RPMI-8226 leukemia 105% | OVCAR-8 ovarian 98% | OVCAR-5 ovarian 93.9% | OVCAR-4 ovarian 99.7% | SK-OV-3 ovarian 101% | IGROV1 ovarian 89.8% | HS 578T breast 92.2% | NCI/ADR-RES ovarian 83.6%

COc1ccc([C@@H]2[C@@H](O)C(=O)N2c2cc(OC)c(OC)c(OC)c2)cc1Cl
inactive: EKVX NSCLC 52.4% | SN12C renal 25.6% | UO-31 renal 31.8% | TK-10 renal 89.4% | ACHN renal 27.9% | CAKI-1 renal 30.6% | CCRF-CEM leukemia 19.6% | RPMI-8226 leukemia 28.4% | OVCAR-5 ovarian 28.9% | OVCAR-4 ovarian 68.7% | IGROV1 ovarian 27.1%
active: A498 renal -16.9% | OVCAR-8 ovarian -11.7% | HS 578T breast 8.59% | NCI/ADR-RES ovarian -21.2%

CN1CCN(c2ccc(C(=O)/C=C/c3ccc(Cl)c(C(F)(F)F)c3)cc2)CC1
inactive: EKVX NSCLC 70.2% | SN12C renal 49.1% | UO-31 renal 50.5% | TK-10 renal 102% | ACHN renal 65.7% | CAKI-1 renal 64.1% | A498 renal 81.6% | CCRF-CEM leukemia 11% | MOLT-4 leukemia 41.6% | OVCAR-8 ovarian 55% | OVCAR-5 ovarian 79.7% | OVCAR-4 ovarian 66% | SK-OV-3 ovarian 105% | IGROV1 ovarian 78.1% | HS 578T breast 87.3% | NCI/ADR-RES ovarian 64.4%
active: SR leukemia 2.99% | RPMI-8226 leukemia 3.06%

O=C1c2c(c3c4ccc(Br)cc4oc3c3[nH]c4ccccc4c23)C(=O)N1CCO
inactive: EKVX NSCLC 53.7% | SN12C renal 34% | UO-31 renal 25.6% | TK-10 renal 107% | ACHN renal 12% | CAKI-1 renal 23.6% | A498 renal 52.4% | CCRF-CEM leukemia 21.7% | RPMI-8226 leukemia 43.3% | OVCAR-8 ovarian 50.4% | OVCAR-5 ovarian 69.9% | OVCAR-4 ovarian 89.7% | SK-OV-3 ovarian 37.4% | IGROV1 ovarian 43.4% | HS 578T breast 88.5% | NCI/ADR-RES ovarian 44.7%

COc1ccc([C@H]2[C@H](O)C(=O)N2c2cc(OC)c(OC)c(OC)c2)cc1O
active: A498 renal -16% | OVCAR-8 ovarian -11.5% | HS 578T breast 5.02%
inactive: EKVX NSCLC 51.2% | SN12C renal 24.6% | UO-31 renal 32.6% | TK-10 renal 81.1% | ACHN renal 28.1% | CAKI-1 renal 28.9% | CCRF-CEM leukemia 16.1% | RPMI-8226 leukemia 16.5% | OVCAR-5 ovarian 30.1% | OVCAR-4 ovarian 70.3% | SK-OV-3 ovarian 21.4% | IGROV1 ovarian 26.7% | NCI/ADR-RES ovarian 18.6%

C=CCn1c(SCC(=O)Nc2cccc(C(=O)/C=C/c3cccc([N+](=O)[O-])c3)c2)nc2ccccc2c1=O
inactive: EKVX NSCLC 96% | SN12C renal 98.3% | UO-31 renal 79% | TK-10 renal 98.4% | ACHN renal 96.5% | CAKI-1 renal 81.2% | A498 renal 81.1% | CCRF-CEM leukemia 94.5% | RPMI-8226 leukemia 17% | OVCAR-8 ovarian 94.2% | OVCAR-5 ovarian 92.5% | OVCAR-4 ovarian 92% | IGROV1 ovarian 96.8% | HS 578T breast 91.9% | NCI/ADR-RES ovarian 95.7%

COc1ccc2c(C3=C(c4c[nH]c5ccccc45)C(=O)N(O)C3=O)coc2c1
inactive: EKVX NSCLC 77% | SN12C renal 101% | UO-31 renal 58.2% | TK-10 renal 144% | ACHN renal 94.2% | CAKI-1 renal 90.2% | A498 renal 85% | CCRF-CEM leukemia 26.9% | RPMI-8226 leukemia 72.1% | OVCAR-8 ovarian 77.5% | OVCAR-5 ovarian 105% | SK-OV-3 ovarian 86.5% | IGROV1 ovarian 77.1% | HS 578T breast 96.4% | NCI/ADR-RES ovarian 99.5%

COc1cc2c3c(n(CCCN4CCC[C@H]4C(N)=O)c(=O)c2cc1OC)-c1cc2c(cc1C3=O)OCO2
active: ACHN renal 0.589% | A498 renal -31% | CCRF-CEM leukemia -4.01% | RPMI-8226 leukemia -26.3% | OVCAR-8 ovarian -44.9% | SK-OV-3 ovarian -22.7% | NCI/ADR-RES ovarian 9.81%
inactive: EKVX NSCLC 36.2% | SN12C renal 17% | UO-31 renal 17.5% | TK-10 renal 59% | CAKI-1 renal 14.6% | OVCAR-5 ovarian 26.6% | OVCAR-4 ovarian 21.7% | IGROV1 ovarian 33.7% | HS 578T breast 70.9%

Cn1cc(-c2nn3c(=O)cc(-c4ccccc4)nc3s2)c2cc(F)ccc21
inactive: EKVX NSCLC 64.3% | SN12C renal 69.6% | UO-31 renal 57.1% | TK-10 renal 85.6% | ACHN renal 37.7% | CAKI-1 renal 31.6% | A498 renal 62.5% | CCRF-CEM leukemia 52.8% | RPMI-8226 leukemia 69.2% | OVCAR-8 ovarian 36.6% | OVCAR-5 ovarian 75.1% | OVCAR-4 ovarian 47.5% | SK-OV-3 ovarian 68.4% | IGROV1 ovarian 65.2% | HS 578T breast 60.9% | NCI/ADR-RES ovarian 42.2%

COc1ccc(-c2no[n+]([O-])c2Nc2ccccc2Br)cc1
inactive: EKVX NSCLC 96.1% | SN12C renal 90.4% | UO-31 renal 69.6% | TK-10 renal 145% | ACHN renal 89.2% | CAKI-1 renal 86% | A498 renal 113% | CCRF-CEM leukemia 109% | RPMI-8226 leukemia 93.7% | OVCAR-8 ovarian 90.3% | OVCAR-5 ovarian 108% | OVCAR-4 ovarian 101% | SK-OV-3 ovarian 94.3% | IGROV1 ovarian 85.4% | HS 578T breast 88.9% | NCI/ADR-RES ovarian 94.9%

CCC(CC)n1c(=O)c(SC2=NC3C(NN2)N(CC)C(=O)N3CC)c(C(=O)O)c2ccccc21 (stereo not given)
inactive: EKVX NSCLC 52.8% | SN12C renal 20.1% | UO-31 renal 39.5% | TK-10 renal 68.8% | ACHN renal 27.7% | CAKI-1 renal 36.6% | CCRF-CEM leukemia 16.6% | MOLT-4 leukemia 16.2% | SR leukemia 14.4% | RPMI-8226 leukemia 14.4% | OVCAR-5 ovarian 37.3% | OVCAR-4 ovarian 65% | IGROV1 ovarian 32.6% | HS 578T breast 19.3% | NCI/ADR-RES ovarian 20.4%
active: A498 renal -10.5% | OVCAR-8 ovarian 8.01%

COc1ccc2c(C3=C(c4cn(C)c5ccccc45)C(=O)NC3=O)coc2c1
inactive: EKVX NSCLC 50.7% | SN12C renal 32.3% | UO-31 renal 37.8% | TK-10 renal 79.4% | ACHN renal 37.4% | CAKI-1 renal 42% | A498 renal 34.9% | CCRF-CEM leukemia 18.8% | RPMI-8226 leukemia 11.6% | OVCAR-8 ovarian 41% | OVCAR-5 ovarian 43% | OVCAR-4 ovarian 79% | IGROV1 ovarian 47.2% | NCI/ADR-RES ovarian 25.1%
active: HS 578T breast 9.64%

COc1cc2c3c(n(CCCNC4CCC4)c(=O)c2cc1OC)-c1cc2c(cc1C3=O)OCO2
inactive: TK-10 renal 98.8% | A498 renal 74.4% | SK-OV-3 ovarian 23.4% | HS 578T breast 84.1%
active: EKVX NSCLC -38.4% | SN12C renal -48.9% | UO-31 renal -70.9% | ACHN renal -89.7% | CAKI-1 renal -82.2% | CCRF-CEM leukemia -6.07% | RPMI-8226 leukemia -39.1% | OVCAR-8 ovarian -49.8% | OVCAR-5 ovarian -72.4% | OVCAR-4 ovarian -57.9% | IGROV1 ovarian -53.3% | NCI/ADR-RES ovarian -32.4%

CS(=O)(=O)c1nccc(-c2c(-c3ccc(F)c(OCCc4ccccc4)c3)nc3sccn23)n1
inactive: EKVX NSCLC 59.5% | SN12C renal 83.7% | UO-31 renal 85.5% | TK-10 renal 100% | ACHN renal 90% | CAKI-1 renal 84% | A498 renal 90.4% | CCRF-CEM leukemia 84.2% | RPMI-8226 leukemia 54.7% | OVCAR-8 ovarian 87.5% | OVCAR-5 ovarian 100% | SK-OV-3 ovarian 121% | IGROV1 ovarian 59.3% | HS 578T breast 113% | NCI/ADR-RES ovarian 95.9%

CS(=O)c1nccc(-c2c(-c3ccc(F)c(OCc4ccc(F)cc4)c3)nc3sccn23)n1 (stereo not given)
inactive: EKVX NSCLC 75.2% | SN12C renal 93.6% | UO-31 renal 89.3% | TK-10 renal 108% | ACHN renal 77.2% | CAKI-1 renal 70.8% | A498 renal 88.2% | CCRF-CEM leukemia 45.8% | RPMI-8226 leukemia 20.2% | OVCAR-8 ovarian 89.1% | OVCAR-5 ovarian 100% | OVCAR-4 ovarian 101% | SK-OV-3 ovarian 115% | IGROV1 ovarian 17.7% | HS 578T breast 98.4% | NCI/ADR-RES ovarian 107%
active: SR leukemia -22.2%

Cc1ccc(/C=C/c2nn3c(-c4ccco4)nnc3s2)cc1
inactive: EKVX NSCLC 108% | SN12C renal 107% | UO-31 renal 85.6% | TK-10 renal 87.9% | ACHN renal 99.9% | CAKI-1 renal 86.8% | A498 renal 89% | CCRF-CEM leukemia 98.9% | SR leukemia 77.3% | RPMI-8226 leukemia 95.4% | OVCAR-8 ovarian 100% | OVCAR-5 ovarian 100% | OVCAR-4 ovarian 102% | SK-OV-3 ovarian 115% | IGROV1 ovarian 107% | HS 578T breast 116% | NCI/ADR-RES ovarian 104%

COc1cc2c3c(n(CCCN4CCCC4)c(=O)c2cc1OC)-c1cc2c(cc1C3=O)OCO2
inactive: SN12C renal 11.8% | UO-31 renal 40.4% | ACHN renal 55.6% | CAKI-1 renal 55.3% | A498 renal 80.2% | SK-OV-3 ovarian 53.7% | HS 578T breast 88.6%
active: EKVX NSCLC -55.3% | TK-10 renal -86% | CCRF-CEM leukemia -11.9% | RPMI-8226 leukemia -41.2% | OVCAR-8 ovarian -65.3% | OVCAR-5 ovarian -73.1% | OVCAR-4 ovarian -59.2% | IGROV1 ovarian -70.9% | NCI/ADR-RES ovarian -39.6%

CCOC(=O)CC(=O)CSC1=NC2C(NN1)N(C)C(=O)N2C (stereo not given)
inactive: EKVX NSCLC 56.2% | SN12C renal 91.6% | UO-31 renal 57.2% | TK-10 renal 104% | ACHN renal 82.6% | CAKI-1 renal 88.5% | A498 renal 118% | CCRF-CEM leukemia 38.8% | RPMI-8226 leukemia 56% | OVCAR-8 ovarian 66.8% | OVCAR-5 ovarian 88.6% | SK-OV-3 ovarian 114% | IGROV1 ovarian 91.2% | HS 578T breast 94.4% | NCI/ADR-RES ovarian 80.1%

COc1ccc([C@H]2[C@H](O)C(=O)N2c2cc(OC)c(OC)c(OC)c2)cc1
active: A498 renal -17.5% | OVCAR-8 ovarian 2.46%
inactive: EKVX NSCLC 44.4% | SN12C renal 20.3% | UO-31 renal 32.4% | TK-10 renal 69.8% | ACHN renal 26.8% | CAKI-1 renal 28.4% | CCRF-CEM leukemia 26.7% | RPMI-8226 leukemia 22.8% | OVCAR-5 ovarian 29.5% | OVCAR-4 ovarian 69.8% | SK-OV-3 ovarian 37.7% | IGROV1 ovarian 29.6% | HS 578T breast 16.6% | NCI/ADR-RES ovarian 18%

Reference: PubChem BioAssay (NCI)
